Measured values taken from PubChem BioAssay.
Active and inactive are the calls of the source.

What was measured:
Albumin (Bos taurus) = Albumin (Bos taurus) (UniProt P02769); assay: compounds binding labelled BSA control protein – biochemical, small-molecule microarray, Alexa647 label, 635/667 nm fluorescence, artefact control for SMM control protein annotation, profiling panel (AID 1118); settings: BSA-A647 binding, fluorescence 635 nm, higher = more signal;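 also: score merges 667 nm emission intensity and signal-to-noise per printed compound spot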
Chain of Albumin (Bos taurus) (P02769 whole entry, looked up): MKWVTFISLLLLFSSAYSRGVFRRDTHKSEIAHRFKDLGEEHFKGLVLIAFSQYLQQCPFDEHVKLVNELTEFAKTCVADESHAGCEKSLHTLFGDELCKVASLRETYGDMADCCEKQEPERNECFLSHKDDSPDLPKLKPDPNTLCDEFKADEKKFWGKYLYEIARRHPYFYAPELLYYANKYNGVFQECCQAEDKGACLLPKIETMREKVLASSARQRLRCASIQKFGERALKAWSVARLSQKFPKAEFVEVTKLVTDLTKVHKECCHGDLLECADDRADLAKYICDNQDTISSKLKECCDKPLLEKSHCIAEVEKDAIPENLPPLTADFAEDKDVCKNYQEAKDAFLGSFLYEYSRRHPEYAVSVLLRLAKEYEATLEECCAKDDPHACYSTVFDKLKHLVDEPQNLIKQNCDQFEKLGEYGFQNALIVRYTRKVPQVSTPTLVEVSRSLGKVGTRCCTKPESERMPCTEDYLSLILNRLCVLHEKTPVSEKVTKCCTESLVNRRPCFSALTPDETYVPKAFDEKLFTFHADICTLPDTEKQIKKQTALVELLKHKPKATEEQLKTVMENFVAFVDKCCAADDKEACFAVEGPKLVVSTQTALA

[1] = probe aXIP binding to arrayed compounds – biochemical, NeuroSMM set, 635/667 nm fluorescence, primary screen (AID 1119); settings: small-molecule microarray, higher = more signal, called active from +8 up or from −8 down;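 also: probe is the protein aXip251-270 applied at 1 µg/mL to compound-printed slides; binding of probe to printed compounds measured as 667 nm fluorescence plus signal to noise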
[2] = probe aNOTCH3 binding on compound microarray – biochemical, small-molecule microarray, 635/667 nm fluorescence, primary screen (AID 1120); settings: higher = more signal;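 also: probe is a biotin-tagged antibody raised against NOTCH3 rather than NOTCH3 protein; score merges spot fluorescence near 667 nm with spot signal to noise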
[3] = probe aNOTCH2 binding on compound microarray – biochemical, small-molecule microarray, 635/667 nm fluorescence, primary screen (AID 1121); settings: higher = more signal;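 also: score merges feature fluorescence read at 667 nm with its signal to noise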
[4] = target: Carbonic anhydrase 2 (Homo sapiens) (UniProt P00918); assay: compounds binding carbonic anhydrase 2 – biochemical, small-molecule microarray, Alexa647-labelled CAII, profiling panel (AID 1122); settings: CAII-A647 binding fluorescence, higher = more signal
[5] = COS7 lysate on small-molecule microarray, probe aHis, 635 nm (AID 1123); settings: COS7 cell lysate, fluorescence, higher = more signal;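 also: z-score combines 667nm fluorescence intensity with signal-to-noise per printed compound spot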
[6] = probe aLAP1 signal on lysate-treated microarray – cell lysate, small-molecule microarray, COS7 lysate, primary screen (AID 1124); settings: probe aLAP1, fluorescence, higher = more signal;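 also: lysate comes from COS7 cells expressing LAP1 and is applied at 0.3 µg/mL; score merges spot fluorescence near 667 nm with signal-to-noise over triplicate slides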
Sam68 (KHDRBS1) = assay: compounds binding KHDRBS1 protein – biochemical, small-molecule microarray, 635 nm fluorescence, primary screen (AID 1125); settings: higher = more signal;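 also: score merges 667 nm channel intensity with signal to noise over triplicate slides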
[7] = test system: Chordin-like protein 2 (CHRDL2); assay: compounds binding chordin-like 2 – biochemical, small-molecule microarray, 635 nm fluorescence, primary screen (AID 1126); settings: fluorescence 635 nm, higher = more signal;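 also: printed compound slides probed with Chrdl2 protein at 4 µg/mL for 1 h at 4 C; score merges 667 nm emission intensity with signal to noise over three replicate slides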
[8] = target: Concanavalin-A (Canavalia ensiformis) (UniProt P02866); assay: compounds binding concanavalin A lectin – biochemical, small-molecule microarray, Alexa647 label, 635 nm, artefact control for SMM control protein annotation, primary screen (AID 1127); settings: ConA-A647 binding fluorescence, higher = more signal;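 also: z combines 667 nm emission intensity with signal-to-noise across three replicate slides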
Chain of Concanavalin-A (Canavalia ensiformis) (P02866 whole entry, looked up): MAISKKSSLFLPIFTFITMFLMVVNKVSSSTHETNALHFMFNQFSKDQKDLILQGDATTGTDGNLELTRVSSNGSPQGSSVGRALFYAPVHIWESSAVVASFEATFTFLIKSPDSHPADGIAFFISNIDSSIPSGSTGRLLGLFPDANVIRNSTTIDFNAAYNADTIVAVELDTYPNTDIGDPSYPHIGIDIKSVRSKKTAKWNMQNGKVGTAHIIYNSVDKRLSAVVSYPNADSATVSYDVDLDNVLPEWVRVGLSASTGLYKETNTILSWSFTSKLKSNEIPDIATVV

[9] = compounds binding Alexa647 anti-His antibody – biochemical, small-molecule microarray, 635 nm fluorescence, artefact control for SMM control protein annotation, primary screen (AID 1128); settings: higher = more signal;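 also: score merges feature fluorescence with signal-to-noise for each printed compound spot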
[10] = test system: Human papillomavirus type 1a E7 protein (residues 1-88); assay: HPV1a E7 small-molecule binders, primary screen, biochemical, small-molecule microarray, residues 1-88, 635 nm (AID 1129); settings: small-molecule microarray binding, fluorescence 635 nm; higher = more signal
[11] = target: Focal adhesion kinase 1 (Homo sapiens) (UniProt Q05397); assay: PTK2 protein binding on printed compound slides – biochemical, small-molecule microarray, 635/667 nm fluorescence, BSA, DTT, primary screen (AID 1130); settings: 635 nm fluorescence, higher = more signal;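 also: composite of spot emission at 667 nm and signal to noise over triplicate slides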
Chain of Focal adhesion kinase 1 (Homo sapiens) (Q05397 whole entry, looked up): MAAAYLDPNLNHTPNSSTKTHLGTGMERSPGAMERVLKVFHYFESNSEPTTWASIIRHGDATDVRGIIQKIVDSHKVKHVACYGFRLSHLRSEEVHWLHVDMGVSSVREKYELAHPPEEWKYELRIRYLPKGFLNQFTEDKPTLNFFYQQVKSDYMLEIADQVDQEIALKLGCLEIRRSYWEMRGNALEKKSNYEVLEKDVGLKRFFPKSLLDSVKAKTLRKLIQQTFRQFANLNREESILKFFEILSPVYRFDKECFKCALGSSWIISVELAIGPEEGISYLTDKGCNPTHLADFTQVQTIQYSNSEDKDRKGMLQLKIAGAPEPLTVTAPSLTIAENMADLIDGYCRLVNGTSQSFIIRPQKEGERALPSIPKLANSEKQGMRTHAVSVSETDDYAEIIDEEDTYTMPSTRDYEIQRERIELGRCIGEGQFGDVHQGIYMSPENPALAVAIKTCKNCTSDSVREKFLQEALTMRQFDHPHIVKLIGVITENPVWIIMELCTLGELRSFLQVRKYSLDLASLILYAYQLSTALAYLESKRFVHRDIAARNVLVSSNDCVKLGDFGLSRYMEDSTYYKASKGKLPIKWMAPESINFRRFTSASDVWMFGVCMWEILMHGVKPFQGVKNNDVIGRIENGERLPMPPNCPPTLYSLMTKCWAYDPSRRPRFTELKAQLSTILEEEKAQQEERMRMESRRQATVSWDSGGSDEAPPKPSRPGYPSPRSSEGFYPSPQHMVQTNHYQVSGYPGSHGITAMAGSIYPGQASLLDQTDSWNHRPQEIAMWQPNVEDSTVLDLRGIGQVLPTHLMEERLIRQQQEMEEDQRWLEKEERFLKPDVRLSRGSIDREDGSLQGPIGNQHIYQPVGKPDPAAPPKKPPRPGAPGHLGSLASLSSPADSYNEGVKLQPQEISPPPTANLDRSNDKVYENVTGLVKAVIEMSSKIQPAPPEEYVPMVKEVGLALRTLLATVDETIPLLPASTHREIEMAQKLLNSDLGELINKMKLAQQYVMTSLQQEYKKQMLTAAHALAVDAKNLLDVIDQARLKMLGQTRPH

[12] = test system: Fibrinogen (Alexa647-labelled); assay: Alexa647-fibrinogen binding to printed small molecules – biochemical, small-molecule microarray, 635/667 nm fluorescence, artefact control for SMM control-protein annotation, profiling panel (AID 1131); settings: fibrinogen-A647 binding fluorescence, higher = more signal;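 also: z-score merges 667 nm fluorescence with per-spot signal-to-noise over triplicate slides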
[13] = target: Follistatin (Homo sapiens) (UniProt P19883); assay: FST protein binding to printed compounds – biochemical, small-molecule microarray, 635/667 nm fluorescence, primary screen (AID 1132); settings: 635 nm fluorescence, higher = more signal
Chain of Follistatin (Homo sapiens) (P19883 whole entry, looked up): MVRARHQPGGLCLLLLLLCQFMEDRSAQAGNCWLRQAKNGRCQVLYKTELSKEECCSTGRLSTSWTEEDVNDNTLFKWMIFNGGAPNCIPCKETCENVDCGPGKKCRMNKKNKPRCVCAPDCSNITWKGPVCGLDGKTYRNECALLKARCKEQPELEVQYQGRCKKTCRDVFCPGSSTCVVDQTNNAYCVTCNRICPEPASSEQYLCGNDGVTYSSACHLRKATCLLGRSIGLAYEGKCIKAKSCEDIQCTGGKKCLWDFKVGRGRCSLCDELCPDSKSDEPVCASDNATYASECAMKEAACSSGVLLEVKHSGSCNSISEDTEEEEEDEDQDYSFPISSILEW

[14] = target: Fibroblast growth factor 2 (Homo sapiens) (UniProt P09038); assay: basic fibroblast growth factor binding to printed compounds – biochemical, small-molecule microarray, 635/667 nm fluorescence, primary screen (AID 1133); settings: FGF2, fluorescence 635/667, higher = more signal
Chain of Fibroblast growth factor 2 (Homo sapiens) (P09038 whole entry, looked up): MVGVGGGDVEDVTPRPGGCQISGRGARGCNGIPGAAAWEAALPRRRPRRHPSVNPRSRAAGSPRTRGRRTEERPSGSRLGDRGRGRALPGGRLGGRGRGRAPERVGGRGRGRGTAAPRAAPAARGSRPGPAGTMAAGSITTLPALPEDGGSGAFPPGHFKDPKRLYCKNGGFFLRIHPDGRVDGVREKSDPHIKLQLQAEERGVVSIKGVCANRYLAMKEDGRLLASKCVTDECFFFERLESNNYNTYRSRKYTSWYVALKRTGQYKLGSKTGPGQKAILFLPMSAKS

[15] = JC-1 mitochondrial potential readout, lung cancer cells – cell-based, A549, JC-1 fluorescence, basal, 24 h, 100 nL, profiling panel (AID 1138); settings: higher = more signal;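 also: A549 lung adenocarcinoma cells under basal conditions with no added stimulus; test concentration not given here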
Lefty1 = Lefty1 protein binding to printed compounds – biochemical, small-molecule microarray, 635/667 nm fluorescence, primary screen (AID 1139); settings: fluorescence 635/667, higher = more signal
[16] = test system: wheat germ agglutinin (Triticum aestivum), Alexa647-labelled; assay: Alexa647-WGA lectin binding to printed small molecules – biochemical, small-molecule microarray, 635/667 nm fluorescence, artefact control for SMM control-protein annotation, profiling panel (AID 1140); settings: WGA-A647 binding, 635 nm fluorescence, higher = more signal;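 also: score merges 667 nm feature emission with signal to noise over triplicate slides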
[17] = target: Luciferin 4-monooxygenase (Photinus pyralis) (UniProt P08659); assay: inhibition of purified Photinus pyralis luciferase – biochemical, luminescence, purified enzyme, 2006 set, primary screen (AID 1141); settings: purified firefly luciferase, SteadyGlo luminescence, 30 min; higher = more signal, called active from +8 up or from −8 down;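 also: cell-free assay with purified firefly luciferase at 100 ng per well in PBS; test concentration not given here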
Chain of Luciferin 4-monooxygenase (Photinus pyralis) (P08659 whole entry, looked up): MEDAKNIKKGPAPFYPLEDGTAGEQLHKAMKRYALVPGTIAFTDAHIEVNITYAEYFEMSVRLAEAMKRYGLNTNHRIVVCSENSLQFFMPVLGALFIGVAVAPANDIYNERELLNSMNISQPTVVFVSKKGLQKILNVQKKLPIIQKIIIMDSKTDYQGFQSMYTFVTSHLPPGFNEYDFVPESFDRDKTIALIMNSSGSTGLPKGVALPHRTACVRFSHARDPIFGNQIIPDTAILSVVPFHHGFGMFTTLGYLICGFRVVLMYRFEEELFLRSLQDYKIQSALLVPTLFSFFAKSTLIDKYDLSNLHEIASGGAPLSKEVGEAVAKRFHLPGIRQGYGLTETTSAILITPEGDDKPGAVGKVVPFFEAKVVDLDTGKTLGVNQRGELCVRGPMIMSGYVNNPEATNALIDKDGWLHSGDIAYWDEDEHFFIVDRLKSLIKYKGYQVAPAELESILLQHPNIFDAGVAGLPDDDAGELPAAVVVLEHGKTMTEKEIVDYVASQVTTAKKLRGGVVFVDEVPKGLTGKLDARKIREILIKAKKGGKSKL

SMILES	composite z-score (Albumin (Bos taurus))	composite Z-score [1]	composite z-score [2]	composite z-score [3]	composite z-score [4]	composite z-score [5]	composite z-score [6]	composite z-score (Sam68 (KHDRBS1))	composite z-score [7]	composite z-score [8]	composite z-score [9]	composite z-score [10]	composite z-score [11]	composite z-score [12]	composite z-score [13]	composite z-score [14]	z-score [15]	composite z-score (Lefty1)	composite z-score [16]	z-score [17]
CO[C@H]1COC(=O)[C@H](CCSC)NC(=O)CC=C[C@@H](C)[C@H](OC)COC(=O)[C@@H](OCc2ccccc2)C=C[C@@H]1C	-0.798	1.04 (inactive)	-0.043	-0.153	-0.173	-0.919	0.0916	0.835	1.45	-0.257	0.657	0.116	-0.0918	-0.84	1.23	0.689	-1.19	1.3	-0.36	1.28 (inactive)
CCOC(=O)[C@H](Cc1ccccc1)NC(=O)CCC1CC(OC(=O)NCc2ccc3c(c2)OCO3)CC2(CCCC(COC(=O)NCCOC)O2)O1 (stereo not given in full)	-0.756	0.0786 (inactive)	0.163	-0.0785	0.134	0.577	-0.172	1.3	0.379	1.06	0.431	1.14	-0.341	0.69	0.808	0.455	-0.599	1.26	0.581	0.724 (inactive)
CC(CCN1CCCc2nc(C)c(C)cc21)=NOC[C@@H](C)[C@H](OCc1ccccc1)C(C)C	-0.453	0.081 (inactive)	-0.0918	-0.0878	-0.358	0.816	-0.432	-0.818	-0.621	-0.691	2.52	-0.703	-0.0748	-0.9	-0.516	-0.165	1.37	0.241	-0.606	-1.14 (inactive)
C[C@H]1CC[C@@H](C(=O)O)N[C@@H]1c1cccc(N2CCCC2=O)c1	-0.0315	-0.38 (inactive)	-0.173	-0.14	-0.192	-0.101	-0.127	0.0706	0.456	0.116	-0.0817	0.675	-0.0555	0.25	0.412	0.229	1.21	0.132	-0.368	-1.21 (inactive)
CCc1cc2c(nc1CC)CCN(CCC(C)=NOCC[C@@H]1C=C[C@H](OC(C)=O)[C@@H](COC(C)=O)O1)C2	0.466	0.497 (inactive)	0.493	-0.0798	0.0943	-0.119	0.277	1.23	0.412	0.446	0.345	-0.19	0.174	-0.0226	0.823	0.273	0.677	1.18	0.0479	0.855 (inactive)
CC(C)CON=C1C[C@@H](O)[C@@H](O)[C@@H]2[C@@H]3C(=O)N(Cc4ccc5c(c4)OCO5)C(=O)[C@@H]3CC[C@@H]12	0.713	0.311 (inactive)	-0.179	-0.0891	0.614	0.862	-0.0121	0.853	-0.0113	0.922	0.918	0.245	0.227	0.655	0.0087	1.22	0.0679	-0.0226	0.0667	0.966 (inactive)
O=C1[C@H]2[C@H]3[C@H](O)[C@H](O)CC(=NOCc4ccccc4)[C@H]3CC[C@H]2C(=O)N1C1CCCCC1	0.487	0.447 (inactive)	-0.0744	-0.14	0.505	0.596	-0.438	0.734	0.318	0.921	0.992	0.944	0.041	1	0.28	0.479	0.436	0.355	0.971	0.18 (inactive)
COC(=O)[C@H](C)NC(=O)CCC1CC(OC(=O)NCCc2ccc(F)cc2)CC2(CCCC(COC(=O)NCCc3ccccc3OC)O2)O1 (stereo not given in full)	0.335	0.353 (inactive)	-0.0288	-0.0061	0.244	1.25	0.0635	1.29	0.559	0.924	0.706	1.12	0.0694	0.733	1.18	0.591	0.625	0.554	0.432	0.484 (inactive)
CCOC(=O)[C@H](CC(C)C)NC(=O)CCC1CC(OC(=O)NCc2ccc3c(c2)OCO3)CC2(CCCC(COC(=O)NCc3ccccc3)O2)O1 (stereo not given in full)	0.646	1.09 (inactive)	-0.226	-0.146	0.198	1.25	-0.118	1.19	0.161	1.01	0.333	0.946	0.0786	0.926	0.659	0.495	-0.0369	1.03	0.786	0.976 (inactive)
CC(C)=CCCC(C)=CCON=C1C[C@@H](O)[C@@H](O)[C@@H]2[C@@H]3C(=O)N([C@@H](C)c4ccccc4)C(=O)[C@@H]3CC[C@@H]12	0.0686	-0.283 (inactive)	-0.0311	-0.0194	0.043	0.157	0.0404	0.121	1.04	0.6	0.509	0.499	0.276	0.297	0.462	0.58	-0.569	0.6	0.0833	0.391 (inactive)
CCOC(=O)[C@H](Cc1ccccc1)NC(=O)CCC1CC(OC(=O)NCc2cccc3ccccc23)CC2(CCCC(COC(=O)NCc3ccc4c(c3)OCO4)O2)O1 (stereo not given in full)	0.85	0.464 (inactive)	0.0824	-0.148	0.509	0.831	0.404	0.477	-0.054	0.0672	0.209	0.397	0.338	0.508	0.222	0.982	0.4	0.659	-0.074	-0.323 (inactive)
